A selection: hits, their analogues and other compounds. The true share with any hit is near 3.1%.
PP5 inh = blocks human protein phosphatase 5 activity. purified PP5c, OMFP substrate fluorescence. AID 1987. 320,000 tested, 0.18% active. inhibition, % at 6.7 µM. P53041;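 active = inhibition above the campaign's mean inhibition across all tested compounds plus 3 SD, cut at about 9.5% in these data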
CSC inhib = blocks cancer stem cells | cancer stem cell-like cells viability, luminescence | inhibition, % at 7.5 µM | 300,000 tested, 1.1% active | AID 2717; in the data active = inhibition above about 75%; tested in HMLE shEcad cells
SKKanGAS inh = inhibitors of SKKanGAS S. pyogenes growth in kanamycin (SK-promoter or general growth effect); BacTiter-Glo, 6 h; inhibition, % at 7.5 µM; 300,000 tested, 1.3% active; AID 1662;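 active = mean replicate score, as percent of positive control median, at least 50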;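 note: strain carries kanamycin resistance gene driven by streptokinase promoter and grows in 40 µg/ml kanamycin; loss of luminescence reflects streptokinase promoter inhibition or plain growth inhibition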
Beta cell apopt = beta cell apoptosis inhibition; protection from apoptosis, % (concentration not given with the values); INS-1E cytokine-induced death, ATP luminescence, 48 h; percent of positive-control rescue, neutral wells zero; AID 435005; 300,000 tested, 0.8% active;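 active = Every replicate reaches about 75%, or at least half do and their mean reaches it too, limit read from the data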;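 note: higher means more ATP so stronger rescue from cytokine killing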
PP1 counter = counter-screen for PP5 inhibitors: inhibitors of human PP1-alpha; 320,000 tested, 0.9% active; inhibition, % at 6.7 µM; purified PP1alpha, OMFP fluorescence;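 active = inhibition above the mean inhibition of all tested compounds plus 3 SD, computed separately for each screening campaign, cut at about 15% in these data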
Target sequence (P62136 whole entry, looked up): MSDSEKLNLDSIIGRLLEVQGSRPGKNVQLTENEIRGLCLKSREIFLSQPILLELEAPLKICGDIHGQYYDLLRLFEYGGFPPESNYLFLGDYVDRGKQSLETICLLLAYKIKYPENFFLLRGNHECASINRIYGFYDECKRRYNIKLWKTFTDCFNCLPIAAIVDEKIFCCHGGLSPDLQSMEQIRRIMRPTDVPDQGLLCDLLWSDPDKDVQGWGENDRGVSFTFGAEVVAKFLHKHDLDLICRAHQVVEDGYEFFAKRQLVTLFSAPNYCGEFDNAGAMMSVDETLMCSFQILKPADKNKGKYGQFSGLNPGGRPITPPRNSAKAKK
Of the large screens only hits and unclear results are named; the others gave an inactive call.

COc1cc(N2N=C(c3ccccc3)CC2c2ccccc2)c(C=O)cc1C=O (stereo not given)	SKKanGAS inh 55
CSc1cccc(Nc2ccc(S(=O)(=O)N3CCOCC3)cc2[N+](=O)[O-])c1	none (no result: CSC inhib, SKKanGAS inh)
CCOC(=O)/C(=N\Nc1cccc(C(F)(F)F)c1)N1CCOCC1	CSC inhib 82.9
c1ccc(OCc2nn3c(-c4ccco4)nnc3s2)cc1	PP1 counter 16 (no result: Beta cell apopt)
S=C1NC(C23CC4CC(CC(C4)C2)C3)=CC(c2ccc3c(c2)OCO3)N1 (stereo not given)	SKKanGAS inh 58
CCOC(=O)/C(=C\c1cccnc1)C(=O)c1cc(C(C)=O)c(Nc2ccccc2)s1	CSC inhib 97, Beta cell apopt 105
N#Cc1c(NC(=S)NC(=O)Cc2cccs2)sc2c1CCCCC2	SKKanGAS inh 59
Cc1ccc(-c2cc(C(=O)N3N=C(C(F)F)CC3(O)C(F)F)c3ccccc3n2)cc1C (stereo not given)	CSC inhib 98.4
CN(C)CCNc1nc2sc3c(c2c(=O)n1CCc1ccccc1)CCCCC3	CSC inhib 106
Cc1cc(C)nc(NC(=O)/C=C/c2ccc3c(c2)OCO3)c1	CSC inhib 85
O=C(NCc1ccc(F)cc1)c1cc2ccccc2o1	none
Cc1cc(C)cc(NC(=O)COc2coc(CN3CCc4ccccc4C3)cc2=O)c1	none (no result: Beta cell apopt)
C#CCOCCOCCOCCNc1nc(N2CCN(C(=O)CCCCCCCCCCNC(=O)[C@H](CCCCN)n3cc(C[C@@H](C)CC)nn3)CC2)nc(N2CCN(C(=O)CCCCCCCCCCNC(=O)[C@H](CCCN=C(N)N)n3cc(C[C@@H](C)CC)nn3)CC2)n1	CSC inhib 102, Beta cell apopt 99, PP1 counter 68 (no result: SKKanGAS inh)
COc1ccc(C2NC(c3ccc(OC)cc3OC)C(C)C(=O)C2C)c(OC)c1 (stereo not given)	none
CN1/C(=C\C(=O)C[n+]2ccc(C(=O)c3ccccc3)cc2)C(C)(C)c2ccccc21	Beta cell apopt 103.0
O=C(Nc1nnc(-c2ccco2)o1)c1ccc2ccccc2c1	SKKanGAS inh 92 (no result: Beta cell apopt)
O=C1NC(=S)S/C1=C\c1cc2ccccc2nc1N1CCCCC1	CSC inhib 114
c1ccc(CCNc2nc(-c3cccnc3)cs2)cc1	none
COc1cc(-c2nc(C(=O)NCC3CCCO3)cc3c2[nH]c2ccccc23)cc(OC)c1OC (stereo not given)	none
O=C(Nc1nc(-c2cc(F)ccc2F)cs1)c1ccccn1	SKKanGAS inh inconclusive
COc1cccc(CN(C)C(=O)c2ccc(Oc3ccccc3)cc2)c1OC	none
O=C(Nc1ccc(N2CCOCC2)c(Cl)c1)c1ccc([N+](=O)[O-])o1	none (no result: PP5 inh, CSC inhib, Beta cell apopt, PP1 counter)
C/C(=C\C(=O)OCCCCCCCCC(=O)O)C[C@@H]1OC[C@H](C[C@@H]2O[C@H]2[C@@H](C)[C@H](C)O)[C@@H](O)[C@H]1O	SKKanGAS inh 103
COCCN(C(=O)COC(=O)C1(C)CC1(Cl)Cl)c1c(N)n(Cc2ccccc2)c(=O)[nH]c1=O (stereo not given)	none (no result: CSC inhib)
C#CCOCCOCCOCCNc1nc(N2CCN(C(=O)CCCCCCCCCCNC(=O)[C@@H](CCC(=O)O)n3cc(CCCCCN)nn3)CC2)nc(N2CCN(C(=O)CCCCCCCCCCNC(=O)[C@H](CO)n3cc(CCCSC)nn3)CC2)n1	none (no result: SKKanGAS inh)
O=C(/C=C/c1ccccc1)NC(NC(=S)Nc1ccc(Cl)cc1Cl)C(Cl)(Cl)Cl (stereo not given)	CSC inhib 110, SKKanGAS inh 76
CCCCCCCCCCCCN1[C@@H](CC(=O)O)c2cc(F)ccc2S1(=O)=O	PP1 counter 16
COc1cc(/C=C/C(=O)c2ccc([N+](=O)[O-])o2)ccc1O	SKKanGAS inh 72.5, Beta cell apopt 114.7
COc1cccc(-c2nc(N3CC(C)CC(C)C3)c3ccccc3n2)c1O (stereo not given)	SKKanGAS inh 65 (no result: PP5 inh, CSC inhib, Beta cell apopt, PP1 counter)
C/C(=N/NC(=O)c1cc(-c2ccccc2)nc2c(Cl)cccc12)c1cccnc1	SKKanGAS inh 90 (no result: PP5 inh, PP1 counter)
NC(=O)c1ccsc1NC(=O)COC(=O)CNC(=O)c1ccc(Cl)cc1	none (no result: PP5 inh, SKKanGAS inh, PP1 counter)
O=C(NCc1ccc2c(c1)OCO2)C(=O)NCC1OCCCN1S(=O)(=O)c1cc(F)ccc1F (stereo not given)	none
O=C(Nc1ccc(N2CCN(C(=O)c3ccco3)CC2)c(Cl)c1)c1c(F)c(F)c(F)c(F)c1F	SKKanGAS inh 50
CC(NC(=O)c1cccs1)c1nnc(SCc2ccc(Cl)cc2Cl)n1C (stereo not given)	none (no result: Beta cell apopt)
NNc1nc(-c2ccccc2)cc(-c2ccccc2)n1	CSC inhib 80
O=C(N/N=C/c1cc([N+](=O)[O-])ccc1O)c1ccncc1	SKKanGAS inh 92
CCc1ccc(/C=C2\SC(=S)N(CCCC(=O)Nc3ccccc3C(=O)O)C2=O)cc1	SKKanGAS inh 66
CCCOc1ccc(Cc2c(Cl)nc(SC)nc2N(C)C)cc1	SKKanGAS inh 64 (no result: CSC inhib)
Cc1cc(NS(=O)(=O)c2ccc(NC(=O)Cc3cccs3)cc2)no1	none
Nc1ccc2nc3c(=O)n(CCc4ccccc4)c(=O)[nH]c3nc2c1	CSC inhib 76.9
Fc1ccccc1CSc1ncnc2sc3c(c12)CCCC3	none
